HT1080-NT tox – kills 2HG-producing HT-1080-NT fibrosarcoma cells | 1.6% of 360,000 active | HT-1080-NT fibrosarcoma viability, CellTiter-Glo ATP luminescence, 48 h | Potency, µM (doses to about 46.1 µM), actives largely listed as cytotoxic;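 note: NT is the 2HG producing partner of a matched IDH1 knockdown line; nearly all actives have a fitted effect of over 55% in size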
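Viability by CellTiter-Glo luminescence after 48 h compound exposure at 37C of HT-1080-NT cells (750/well, RPMI, 5% FBS). % activity scaled between DMSO wells and medium-only wells, then curve-fitted and categorized by curve class.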
DT40 TDP1 CPT – DT40-hTDP1 cell growth loss with CPT. chicken DT40 Tdp1-/-;hTDP1 cells + 20 nM CPT, ATP luminescence, 48 h. Potency, µM (titrated, usually from 46.2 µM), usual class: inhibitors. AID 686979. 12% of 420,000 active; note: nearly all actives have a fitted effect of over 55% in size
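Cell growth measured by CellTiter-Glo luminescence after a minimum 48 h, 37 C compound exposure with 20 nM CPT in Tdp1-knockout DT40 cells stably expressing hTDP1, seeded 400/well; qHTS titration format.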
HT1080 IDH1KD tx – kills HT-1080 cells with IDH1 knockdown | 2% of 360,000 active | Potency, µM (doses to about 46.1 µM), usual class: cytotoxic | HT-1080 IDH1 knockdown viability, ATP luminescence, 48 h | AID 686971
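Assay cells: HT-1080 with IDH1 knockdown, 750 per well, RPMI/5% FBS. Exposure: 48 h at 37 °C following 2 h pre-incubation. Read: CellTiter-Glo luminescence; fitted concentration-response, curve class assigned.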
DT40 TDP1 no CPT – qHTS for Inhibitors of human tyrosyl-DNA phosphodiesterase 1 (TDP1): qHTS in cells in absence of CPT; AID 686978, 2013; Potency, µM (highest dose often 46.2 µM), most hits filed as inhibitors; 15% of 420,000 active; DT40 Tdp1-/- hTDP1 cells, no CPT, ATP luminescence, 48 h; note: nearly all actives have a fitted effect of over 55% in size
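Growth of hTDP1-complemented DT40 Tdp1-knockout cells is measured by ATP luminescence after at least 48 hr compound exposure at 37 °C, with DMSO substituting for the 20 nM CPT used in the parallel screen.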
uPA surface inh – blocks generation of uPA at the cell surface. cell surface uPA generation assay, qHTS. Potency, µM (titrated, usually from 38.3 µM), usual class: inhibitors. 0.31% of 330,000 active. AID 540303; active = well fitted inhibition curve with a large enough effect; inconclusive = small, poorly fitted or top-dose-only effect; inactive = no such curve, though single readings can be large or run the other way; tested in mouse RAW 264.7 cells; note: nearly all actives have a fitted effect of over 55% in size
IL-1B inflam inh – inflammasome signaling inhibition, IL-1 beta readout; THP-1 LPS/ATP IL-1B secretion, AlphaLISA, 16 h; stronger effect = lower value; 4.7% of 360,000 active; activity change, % at 57.5 µM; in the data active = activity change below about -50%; inconclusive = mostly about -30% to -49%
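THP-1 cells pretreated 1 hr with compounds (up to 57.5 uM final), then stimulated with LPS (250 ng/mL final) plus ATP (1.25 mM final); secreted IL-1B measured by AlphaLISA after 16 hr, decreased signal indicating inhibition.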
Large screens that a line does not name were inactive. Compounds with a hit are over-represented: about 19% of the library has one in this group of screens. Unless noted, calls come from the whole dose curve; as a rule, active = well fitted curve in the direction sought with a large enough effect; inconclusive = small, poorly fitted or top-dose-only effect, or another doubt; inactive = no such curve, though single readings can be large; an effect the other way counts as inactive or inconclusive.

COc1ccc(CCc2nnc(NS(C)(=O)=O)s2)cc1	none
CC(C)OC(=O)c1ccc2ccc(-c3ccccc3)nc2c1	DT40 TDP1 CPT inconclusive, DT40 TDP1 no CPT 16µM (no result: uPA surface inh)
CC1C(=O)N(Cc2cn(CCC3OCCCO3)nn2)CCS(=O)(=O)N1Cc1ccc(-c2cccc(CO)c2)cc1 (configuration not stated)	DT40 TDP1 no CPT inconclusive (no result: uPA surface inh)
Cc1cccc(NS(=O)(=O)c2c(C(=O)N3CCOCC3)c(C)n(C)c2C)c1C	DT40 TDP1 CPT inconclusive
O=[N+]([O-])c1ccc2c(c1)C=C/C2=C\c1ccc(C=S)cc1	DT40 TDP1 CPT inconclusive, DT40 TDP1 no CPT 11µM (no result: HT1080-NT tox, HT1080 IDH1KD tx, uPA surface inh, IL-1B inflam inh)
O=C(Nc1nnc(-c2ccco2)o1)c1cccc(N2C(=O)CCC2=O)c1	none
CCOc1cc(S(=O)(=O)Nc2cc(C)cc(C)c2)ccc1Cl	HT1080-NT tox inconclusive, DT40 TDP1 CPT 16µM, HT1080 IDH1KD tx inconclusive, DT40 TDP1 no CPT 16µM, IL-1B inflam inh -59 (no result: uPA surface inh)
CC(C)Oc1ccc(C(CCNCc2ccc(O)cc2)c2ccccc2)cc1 (configuration not stated)	HT1080-NT tox inconclusive, DT40 TDP1 CPT 5.8µM, HT1080 IDH1KD tx inconclusive, DT40 TDP1 no CPT 4.11µM, uPA surface inh inconclusive, IL-1B inflam inh -91.3
CN(C)C(CNC(=O)C1CC(=O)N(c2cccc(C(F)(F)F)c2)C1)c1ccccc1 (configuration not stated)	DT40 TDP1 no CPT inconclusive (no result: uPA surface inh)
COc1cccc(-c2ccc3c(N)c(C(=O)Nc4ccccc4C)sc3n2)c1	DT40 TDP1 CPT inconclusive, DT40 TDP1 no CPT 23.1µM (no result: HT1080-NT tox, HT1080 IDH1KD tx, uPA surface inh, IL-1B inflam inh)
COc1ccccc1Cc1c(-c2ccc(OC)c(OC)c2)nc2ccc(Br)cn12	HT1080-NT tox inconclusive, DT40 TDP1 CPT 18.4µM, HT1080 IDH1KD tx 18.4µM, DT40 TDP1 no CPT 5.8µM (no result: uPA surface inh)
COc1ccc(-c2ccc(CCC(=O)O)o2)cc1	HT1080-NT tox inconclusive, DT40 TDP1 CPT 21µM, HT1080 IDH1KD tx inconclusive, DT40 TDP1 no CPT inconclusive, IL-1B inflam inh inconclusive
Cn1c(=O)c2sccc2n(Cc2cccc(Br)c2)c1=O	DT40 TDP1 CPT 12µM, DT40 TDP1 no CPT inconclusive
Cc1cccc(-c2nc3c(c(=O)c4ccccc4n3C)c(=O)n2-c2ccccc2)c1	none
CCOc1ccc(OCC(=O)Nc2cc(Cl)ccc2-n2cncn2)cc1	DT40 TDP1 CPT inconclusive, DT40 TDP1 no CPT inconclusive (no result: uPA surface inh)
COc1c([N+](=O)[O-])cc(C(=O)NNC(=O)c2ccc(C)cc2)cc1[N+](=O)[O-]	none
Cc1ccc2c(c1)N(C(=O)C1CCN(S(=O)(=O)c3c(C)noc3/C=C/c3ccccc3F)CC1)CCO2	DT40 TDP1 no CPT inconclusive (no result: HT1080-NT tox, HT1080 IDH1KD tx, uPA surface inh, IL-1B inflam inh)
COc1ccc2[nH]c(=O)c(CN(c3ccccc3)S(=O)(=O)c3ccccc3)cc2c1	DT40 TDP1 CPT inconclusive, DT40 TDP1 no CPT 20.6µM
Cc1cc(C)nc(SCC(=O)NC2CCCCC2C)n1 (configuration not stated)	none
O=C(CCNc1cccc(F)c1)c1cccc([N+](=O)[O-])c1	HT1080-NT tox inconclusive, DT40 TDP1 CPT 5.8µM, HT1080 IDH1KD tx inconclusive, DT40 TDP1 no CPT 4.1µM, IL-1B inflam inh -86
Cc1ccc(S(=O)(=O)NCCCCCCNS(=O)(=O)c2ccc(C)cc2)cc1	DT40 TDP1 CPT inconclusive, DT40 TDP1 no CPT 23µM (no result: uPA surface inh)
COc1ccccc1NC(=O)CNC(c1ccccc1)c1ccccc1	DT40 TDP1 CPT inconclusive, DT40 TDP1 no CPT inconclusive
CC1=C(C(=O)N(C(C)C)C(C)C)CC(CC(=O)NC2CCCC2)C(=O)N1Cc1ccc(F)cc1 (configuration not stated)	none (no result: uPA surface inh)
O=C(Cn1cc(COc2c(F)c(F)cc(F)c2F)nn1)c1ccc(O)cc1	none
CCCCN(c1ccccc1)S(=O)(=O)c1cc2c3c(c1)C(C)C(=O)N3CCC2 (configuration not stated)	DT40 TDP1 CPT 10µM, DT40 TDP1 no CPT 29µM (no result: HT1080-NT tox, HT1080 IDH1KD tx, uPA surface inh, IL-1B inflam inh)
CCOc1cc(CNc2ncnc3nc[nH]c23)ccc1OC	DT40 TDP1 CPT inconclusive, DT40 TDP1 no CPT 25.9µM
